CYP2C19 activ = cytochrome P450 2C19 (human) activation | recombinant CYP2C19, luciferin-H EGE luminescence; hits give high values; 0 = fully inhibited enzyme, 1 = untreated enzyme | activation factor at 5 µM | P33261 | 96,000 tested, under 10 active | AID 1025;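 active = activation factor of at least 2 at 5 µM in the primary screen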
PLK1 inh = blocks human PLK1 kinase activity; inhibition, % at 10 µM; P53350; 97,000 tested, 0.53% active; recombinant PLK1 kinase, TR-FRET peptide phosphorylation; AID 619;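 active = inhibition of 50% or more in the single-concentration screen; inactive = inhibition below 50%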
Target sequence (P53350 whole entry, looked up): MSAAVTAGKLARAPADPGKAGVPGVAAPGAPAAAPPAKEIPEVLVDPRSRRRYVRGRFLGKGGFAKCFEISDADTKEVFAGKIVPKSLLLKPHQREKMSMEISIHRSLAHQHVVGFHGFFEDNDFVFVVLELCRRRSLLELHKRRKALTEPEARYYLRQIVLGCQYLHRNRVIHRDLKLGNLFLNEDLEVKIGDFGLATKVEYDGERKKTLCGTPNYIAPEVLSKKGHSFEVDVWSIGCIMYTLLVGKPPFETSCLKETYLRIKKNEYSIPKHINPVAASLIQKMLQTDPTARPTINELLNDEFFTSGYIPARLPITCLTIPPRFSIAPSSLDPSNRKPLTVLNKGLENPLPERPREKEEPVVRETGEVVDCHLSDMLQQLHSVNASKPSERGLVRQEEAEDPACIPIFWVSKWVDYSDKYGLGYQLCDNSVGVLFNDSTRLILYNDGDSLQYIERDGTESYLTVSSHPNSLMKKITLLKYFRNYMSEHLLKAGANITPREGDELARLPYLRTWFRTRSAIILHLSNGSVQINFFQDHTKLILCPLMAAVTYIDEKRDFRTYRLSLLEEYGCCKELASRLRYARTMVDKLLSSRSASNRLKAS
CYP2C9 activ = activators of human CYP2C9; activation factor at 5 µM; 96,000 tested, 1.4% active; AID 1024; recombinant CYP2C9, luciferin-H conversion, luminescence; hits give high values; factor 1 = untreated enzyme, 0 = blocked;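 active = activation factor of 2 or more for CYP2C9 at a 5 µM dose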
Plk1 PBD FP = inhibitors of human Plk1 polo box domain binding; Plk1 PBD phosphopeptide binding, fluorescence polarization; inhibition, %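 (tested at about 20 µM)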; 97,000 tested, 0.13% active; in the data active = inhibition above about 34%, passing the limit was not always enough
CYP2C9 inhib = blocks human cytochrome P450 2C9 | P11712 | CYP2C9 Supersomes, luciferin-H conversion, luminescence | inhibition, % at 5 µM | 96,000 tested, 20% active;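 active = blocking of liver enzyme CYP2C9 beyond about 50% at 5 µM, limit read from the data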
CYP2C19 inh = human CYP2C19 inhibition; P33261; CYP2C19 Supersomes, luciferin-H EGE luminescence, 30 min; inhibition, % at 5 µM; 96,000 tested, 21% active; AID 778;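 active = CYP2C19 inhibition above a set limit at 5 µM in the primary screen, cut at about 50% in these data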
A number is an active result; 0 = inactive; - = no result given. In the library only some 28% were active in any assay of this set; here they are far more common.

SMILES	CYP2C19 activ	PLK1 inh	CYP2C9 activ	Plk1 PBD FP	CYP2C9 inhib	CYP2C19 inh
CCCCNC(=O)CSc1nnc(NC(C)=O)s1	0	-	0	-	0	0
COc1ccc(C=O)cc1COc1ccc(Cl)cc1[N+](=O)[O-]	0	0	0	0	0	0
Cc1cccc(C)c1NC(=O)CN1C(=O)S/C(=C\c2cccn2-c2cccc(C(=O)O)c2)C1=O	0	0	0	0	86	0
Cc1ccc(N2C(=O)C3Sc4[nH]c(=O)sc4C(c4ccccc4)C3C2=O)cc1 (stereo not given)	0	0	0	0	0	0
CCN(Cc1cc2ccc(C)cc2[nH]c1=O)C(=O)c1ccncc1	0	0	0	0	0	67.6
CC(C)NC(=O)CSc1nc2ccccc2n1CC(=O)N1CCc2ccccc21	0	0	0	0	95	72
CC(=O)C1=C(C)NC(SCC(=O)c2cc(Cl)ccc2Cl)=C(C#N)C1c1ccco1 (stereo not given)	0	0	0	0	100.0	99.5
CCc1nn(-c2ccccc2)c(N)c1-c1ccc(OC)c(OC)c1	0	0	0	0	0	0
O=C(CCN1C(=O)C2C3C=CC(C3)C2C1=O)NCc1cccnc1 (stereo not given)	0	0	0	0	0	98
O=C(Cn1c(C(F)(F)F)nc2ccccc21)c1ccc(F)cc1	0	0	0	0	0	0
COc1ccc(NC(=O)C2CC(=O)OC2(C)C)cc1 (stereo not given)	0	0	0	0	0	0
COc1ccc(Br)c(C(=O)Nn2c(C)nc3ccccc3c2=O)c1	0	0	0	0	54	0
O=C(O)CCc1nn2cc(-c3ccccc3)nc2[nH]c1=O	-	0	-	0	-	-
CCCC(=O)Nc1cc(-c2nnc(OC)c3ccccc23)ccc1N1CCOCC1	-	0	-	0	-	-
CCOC(=O)Cc1csc(NC(=O)c2sc3nc4ccc(CC)cc4cc3c2N)n1	0	0	0	0	63	0
Cc1ccc(NC(=O)CN(C)CC(=O)Nc2c(C)cccc2C)c(Br)c1	0	0	0	0	0	0
COc1ccc(-c2nnn(CC(=O)N(CC(=O)NC3CCCC3)c3cccc(C)c3)n2)cc1OC	0	0	0	0	0	0
COC(=O)c1sc(S(=O)(=O)N2CCCCC2C(=O)O)c(C(=O)OC)c1C (stereo not given)	0	0	0	0	0	0
CCn1cc(SCC(=O)N2CCc3ccccc32)c2ccccc21	0	0	0	0	60.3	61.4
O=C(CSc1nnc(Cc2cccs2)n1Cc1ccco1)Nc1ccc(Br)cc1	0	0	0	0	93	89
CCOC(=O)CSC1=C(C#N)C(c2ccccc2OC)CC(=O)N1 (stereo not given)	0	0	0	0	0	64
COc1cccc(/C=N/NC(=O)CC(=O)NCCc2ccc(OC)c(OC)c2)c1	0	0	0	0	0	0
O=C(NCc1ccccc1C(F)(F)F)C12CN(Cc3ccccc3)CC1C(c1ccc([N+](=O)[O-])cc1)=NO2 (stereo not given)	0	0	0	0	0	0
CCOC(=O)Cn1c(S(=O)(=O)Cc2ccc(Cl)cc2)nc(-c2ccccc2)c1-c1ccccc1	0	0	0	0	50.0	0
c1cncc(C(c2nnnn2C2CCCC2)N2CCCC2)c1 (stereo not given)	0	0	0	0	0	0
SMILES	CYP2C19 activ	PLK1 inh	CYP2C9 activ	Plk1 PBD FP	CYP2C9 inhib	CYP2C19 inh
O=C(CC(C(=O)N1CCc2ccccc21)n1ccnc1)N1CCc2ccccc2C1 (stereo not given)	0	0	0	0	0	73
Cc1nn(-c2cccc(C(F)(F)F)c2)c(Cl)c1/C=N/n1cnnc1	0	0	0	0	95	90
CN1c2ccccc2C(C)(C)C12C=Nc1c(ccc3ccccc13)O2 (stereo not given)	0	0	0	0	0	0
COc1ccc(-n2ccc(-c3nn(-c4cccc(C(F)(F)F)c4)ccc3=O)n2)cc1	0	0	0	0	83.0	82.0
CCc1nc2ccc(F)cc2c(C(=O)NC2CCCCC2C)c1C (stereo not given)	0	0	0	0	77	0
CC(C)NC(=O)CN(C)S(=O)(=O)c1ccc(F)cc1	0	0	0	0	0	0
COCCn1nnnc1SCC(=O)c1ccccc1	0	-	0	-	0	67
O=C1CC(c2ccccc2)c2ccc(O)cc2O1 (stereo not given)	0	0	0	0	54	0
O=C(c1ccco1)N(Cc1cccs1)C1CCS(=O)(=O)C1 (stereo not given)	0	0	0	0	0	0
CC(C)NC(=O)/C(=C/c1ccco1)c1ccccc1	0	0	0	0	0	0
COc1ccc(S(=O)(=O)N(C)c2ccc(C(=O)NCC3CCCO3)cc2)cc1 (stereo not given)	0	0	0	0	53	0
CCn1c(CCC(=O)Nc2nc3c(s2)CCCC3)nc2cc(S(=O)(=O)N(C)C)ccc21	0	0	0	0	91	75
N=c1sccn1CC(=O)Nc1ccccc1-c1ccccc1	0	-	0	-	0	0
CC(=O)n1c2c(c3ccccc31)OC(N)=C(C#N)C2c1ccc(C(C)C)cc1 (stereo not given)	0	0	0	0	72.2	0
CCOC(=O)CN1C(=O)C(Sc2n[nH]c(-c3cccc(C)c3)n2)CCc2ccccc21 (stereo not given)	0	0	0	0	84.8	56.9
CC(=O)c1ccc(NC(=O)C2CC(=O)N(Cc3ccccc3)C2)cc1 (stereo not given)	0	0	0	0	0	0
COc1ccc(S(=O)(=O)N2CCN(C)CC2)cc1C	0	0	0	0	0	0
CC(C)(C)C(=O)N=C1SC2CS(=O)(=O)CC2N1c1ccc2c(c1)OCO2 (stereo not given)	0	0	0	0	63	57
CCc1cc2c(NCCO)ncnc2s1	0	0	0	0	0	0
O=C(c1cccs1)N(Cc1ccccn1)Cc1ccco1	0	0	0	0	0	54.2
c1ccc(Nc2ccc3c4c(cccc24)CC3)cc1	-	0	-	0	-	-
O=C1CC(C(=O)Nc2ncccn2)C(c2ccccc2)O1 (stereo not given)	0	0	0	0	0	0
CCC(c1nnnn1C1CCCC1)N1CCN(c2ccccc2F)CC1 (stereo not given)	0	0	0	0	56	0
Fc1ccc(CNc2nc(-c3ccco3)cc(C(F)(F)F)n2)cc1	0	0	0	0	0	0
Cc1csc(SCc2nc3sc4c(c3c(=O)[nH]2)CCC4)n1	-	0	-	0	-	-
SMILES	CYP2C19 activ	PLK1 inh	CYP2C9 activ	Plk1 PBD FP	CYP2C9 inhib	CYP2C19 inh
O=C(CCCNS(=O)(=O)c1cccc2nsnc12)NCc1ccc(F)cc1	0	0	0	0	0	0
O=[N+]([O-])c1cc(Cl)cc(/C=N\Nc2ccccn2)c1O	0	0	0	0	50.1	53.9
N#C/C(=C\c1cccs1)Sc1nc2ccccc2s1	0	0	0	0	0	96
CC(C)(C)N1CC(c2nc3ccccc3n2Cc2ccccc2)CC1=O (stereo not given)	0	0	0	0	79	0
CCOc1ccc(C2N(c3ccc(Cl)cc3)C(=O)C3CCCN32)cc1OC (stereo not given)	0	0	0	0	0	65
Cc1ccc(S(=O)(=O)N(Cc2nccn2C)C(C)C)cc1	0	0	0	0	0	0
CSc1ccc(/C=C/C(=O)c2ccc(NC(C)=O)cc2)cc1	0	0	0	0	0	51
c1ccc(Oc2cccc(NC3=NCCC3)c2)cc1	0	0	0	0	0	0
COc1cccc(-n2nc(-c3ccnn3-c3ccc(C)cc3)c(=O)n(C)c2=O)c1	0	0	0	0	84	89
CCN(C(=O)CSc1nnc(-c2ccncc2)n1C)C1CCS(=O)(=O)C1 (stereo not given)	0	0	0	0	0	0
CCn1cc([N+](=O)[O-])c(C(=O)N2CCCC2)n1	0	0	0	0	0	56

Screens deposited in PubChem by several laboratories.
